Consider nine molecules from PubChem BioAssay (Tox21).

Assay [1] is described as follows: qHTS assay to identify small molecule agonists of the RXR signaling pathway - cell viability counter screen (AID 1159529).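 Further: HEK 293T cells carrying an RXR-alpha UAS beta-lactamase reporter; series mostly up to about 77 µM; nearly all actives have a fitted effect of over 50% in size.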 Summed up: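 HEK 293T RXRa-bla cells, 2% CS-FBS; 5 h settle; cpd 16 h 37 C, 5% CO2; CellTiter-Glo 30 min RT, luminescence. Tetraoctyl ammonium bromide as positive control.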
The nature of assay [2]: qHTS assay to identify small molecule antagonists of the retinoid acid receptor (RAR) signaling pathway - cell viability counter screen (AID 1159551). Further: nearly all actives have a fitted effect of over 35% in size. The essentials:
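Luminescent ATP quantitation (CellTiter-Glo) gave cell viability in C3RL4 cells exposed to test chemicals for 6 h at 37 C alongside 1 uM final retinol.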

Assay [3] in a line: qHTS assay to identify small molecule antagonists of the retinoic acid receptor (RAR) signaling pathway (AID 1159552; further: nearly all actives have a fitted effect of over 50% in size). Summed up: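 Cells of the C3RL4 line were seeded, incubated overnight, then dosed with compounds in DMSO followed immediately by retinol (1 uM final). Six hours later luciferase detection reagent went in; signal was measured after 30 min at RT.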
Assay [4] can be described thus: qHTS assay to identify small molecule agonists of the retinoic acid receptor (RAR) signaling pathway (AID 1159553). Summed up: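 Luminescence from a RARE-driven luciferase reporter in C3RL4 cells served as the read-out, measured after 30 min with detection reagent at room temperature. Compounds in DMSO were applied for 6 hr at 37 C following overnight seeding.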
The nature of assay [5]: qHTS assay to identify small molecule antagonists of the estrogen related receptor (ERR) signaling pathway from Tox21 library - cell viability counter screen (AID 1224834). Further: nearly all actives have a fitted effect of over 30% in size. Summed up: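 Fluorescence from CellTiter-Fluor gives the viability read-out, taken 30 min after reagent addition. Before that, ERR cells seeded 6 h earlier were incubated with compounds for 17.5 h at 37 C.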

Assay [6] addresses Luciferin 4-monooxygenase (Photinus pyralis) (UniProt P08659). Briefly: qHTS assay to identify small molecule inhibitors of firefly luciferase (AID 1224835). Further: series mostly up to about 120 µM; nearly all actives have a fitted effect of over 25% in size. Summed up: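 Biochemical qHTS: compounds run as interplate titrations against purified firefly enzyme, with D-luciferin and ATP each at its KM concentration. Light output recorded by CCD imaging.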
Assay [7] can be described thus: qHTS assay to identify small molecule agonists of the constitutive androstane receptor (CAR) signaling pathway - cell viability counter screen (AID 1224836). Further: series mostly up to about 92 µM; nearly all actives have a fitted effect of over 45% in size. The essentials:
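HepG2-CYP2B6-hCAR, 2500 cells/well, 4 h pre-incubation; cpd 15 conc + PK11195 0.75 uM final; 23 h, 37 C/5% CO2; CellTiter-Fluor, fluorescence.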

The nature of assay [8]: qHTS assay to identify small molecule antagonists of the constitutive androstane receptor (CAR) signaling pathway - cell viability counter screen (AID 1224837). Further: series mostly up to about 92 µM; nearly all actives have a fitted effect of over 45% in size. The essentials: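 HepG2-CYP2B6-hCAR cells, 2500/well, 4 hr pre-incubation; compound titration, 15 conc.; CITCO 50 nM final; 23 hr, 37 C/5% CO2; CellTiter-Fluor, fluorescence intensity.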
Assay [9] can be described thus: qHTS assay to identify small molecule antagonists of the estrogen related receptor signaling pathway with the pleiotropic PPARgamma coactivator (PGC) from Tox21 10K library - cell viability counter screen (AID 1224840; active means well fitted cell-killing curve with a large enough effect in the repeat runs, not every such curve was filed as active; further: nearly all actives have a fitted effect of over 40% in size). The essentials: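 PGC/ERR cells, 2,000/well; 6 h pre-incubation 37 C/5% CO2; cpd in DMSO via pin tool; 17.5 h 37 C; CellTiter-Fluor, 30 min; fluorescence.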

In assay [10] the target is Thyrotropin receptor (Homo sapiens) (UniProt P16473). Put plainly: qHTS assay to identify small molecule agonists of the thyroid stimulating hormone receptor (TSHR) signaling pathway (AID 1224843; calls by dose curve; further: nearly all actives have a fitted effect of over 45% in size; further: potency means the concentration at half of the fitted maximal effect). Summed up:
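TSHR-HEK293 cells in agonist mode, 30 min room-temperature step, then cAMP measured by competitive HTRF (cAMP-d2 with anti-cAMP cryptate) after 1 h at room temperature. Tested at 15 concentrations in triplicate.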

Assay [11] addresses Nuclear receptor subfamily 1 group I member 3 (Homo sapiens) (UniProt Q14994). Put plainly: qHTS assay to identify small molecule antagonists of the constitutive androstane receptor (CAR) signaling pathway (AID 1224838).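 Further: HepG2 cells stably expressing hCAR with CYP2B6 luciferase reporter stimulated by CITCO; nearly all actives have a fitted effect of over 40% in size.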 Summed up:
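HepG2-CYP2B6-hCAR cells; 4 h pre-incubation; cpd (15 conc) + CITCO 50 nM final; 24 h, 37 C/5% CO2; ONE-Glo, luminescence.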

The target is the same in assay [12]. Put plainly: qHTS assay to identify small molecule agonists of the constitutive androstane receptor (CAR) signaling pathway (AID 1224839). Further: nearly all actives have a fitted effect of over 15% in size. Further: potency means the concentration at half of the fitted maximal effect. The essentials: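 HepG2-CYP2B6-hCAR cells, 2500/well, 4 h pre-incubation; compounds 15 conc.; PK11195 0.75 uM final; 24 h, 37 C/5% CO2; ONE-Glo luciferase read.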
Assay [13] can be described thus: qHTS assay to identify small molecule antagonists of the estrogen related receptor (ERR) signaling pathway - cell viability counter screen (AID 1224818). Further: series mostly up to about 46 µM. Summed up: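 Multiplexed counter screen to separate cytotoxic compounds from true ERR modulators. ERR cells received DMSO-dissolved compounds after a 6 h pre-incubation, were exposed 17.5 h at 37 C, then assayed with CellTiter-Fluor fluorescence.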

A short description of assay [14]: qHTS assay to identify small molecule antagonists of the estrogen related receptor signaling pathway with the pleiotropic PPARgamma coactivator (PGC) cell viability counter screen (AID 1224822; further: series mostly up to about 46 µM). The essentials: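 Cells: PGC/ERR, 2,000/well, 1536-well format. Pre-incubation 6 h, 37 C/5% CO2. Compound exposure 17.5 h, 37 C. Detection: CellTiter-Fluor, 30 min, fluorescence.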

A short description of assay [15]: qHTS assay to identify small molecule antagonists of the estrogen related receptor signaling pathway with the pleiotropic PPARgamma coactivator (PGC) from Tox21 10K library (AID 1224841; call rule not given here; further: series mostly up to about 92 µM; actives are mostly falling curves and most rising ones were filed inactive; nearly all actives have a fitted effect of over 50% in size). Summed up:
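PGC/ERR cell line, 2,000 cells/well; 6 h pre-incubation 37 C/5% CO2; compounds (DMSO) pinned in; 18 h, 37 C; One-Glo, 30 min RT; luminescence.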

The nature of assay [16]: qHTS assay to identify small molecule agonists of the estrogen related receptor signaling pathway with the pleiotropic PPARgamma coactivator (PGC) from Tox21 10K library (AID 1224842). Further: nearly all actives have a fitted effect of over 15% in size. The essentials:
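PGC/ERR reporter cell line, 2,000 cells per well, incubated 6 h at 37 C before 23 nL compound in DMSO was added. After 18 h at 37 C, One-Glo luminescence read following 30 min at room temperature.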

Each structure is given as a SMILES string. Several values for one entry are separate records, joined by “and”; a condition that tells them apart may be missing. Equal entries are not always repeated. Results filed as inconclusive are left out. Activity calls are given as the source filed them. Unless noted, the call rests on the fitted dose curve; in most records, active means well fitted curve in the direction sought with a large enough effect in the repeat runs; inconclusive means weak or mixed curves; inactive means no such curve, though single readings can be large; an effect the other way counts as inactive or inconclusive.

Sequence of Thyrotropin receptor (Homo sapiens) (P16473 whole entry, looked up): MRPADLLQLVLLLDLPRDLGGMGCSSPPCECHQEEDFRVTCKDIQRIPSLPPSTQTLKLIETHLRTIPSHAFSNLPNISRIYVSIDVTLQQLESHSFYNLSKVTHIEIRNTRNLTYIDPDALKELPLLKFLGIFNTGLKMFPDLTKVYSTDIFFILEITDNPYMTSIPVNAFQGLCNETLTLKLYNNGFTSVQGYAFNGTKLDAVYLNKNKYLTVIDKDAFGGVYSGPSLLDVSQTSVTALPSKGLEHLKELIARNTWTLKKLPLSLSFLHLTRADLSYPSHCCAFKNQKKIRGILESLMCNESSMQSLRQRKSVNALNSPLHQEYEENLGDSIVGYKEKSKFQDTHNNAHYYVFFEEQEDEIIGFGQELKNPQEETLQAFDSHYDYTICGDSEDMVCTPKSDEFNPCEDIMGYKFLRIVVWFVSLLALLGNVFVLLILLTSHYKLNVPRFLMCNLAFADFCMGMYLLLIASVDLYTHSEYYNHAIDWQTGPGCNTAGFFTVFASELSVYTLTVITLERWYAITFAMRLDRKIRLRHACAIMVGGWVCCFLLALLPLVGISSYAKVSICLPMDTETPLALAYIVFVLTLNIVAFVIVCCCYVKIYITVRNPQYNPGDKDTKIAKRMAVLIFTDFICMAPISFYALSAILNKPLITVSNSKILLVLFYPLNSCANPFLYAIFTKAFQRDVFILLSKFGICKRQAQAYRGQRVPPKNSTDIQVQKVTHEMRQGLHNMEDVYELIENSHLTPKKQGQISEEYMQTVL
Sequence of Luciferin 4-monooxygenase (Photinus pyralis) (P08659 whole entry, looked up): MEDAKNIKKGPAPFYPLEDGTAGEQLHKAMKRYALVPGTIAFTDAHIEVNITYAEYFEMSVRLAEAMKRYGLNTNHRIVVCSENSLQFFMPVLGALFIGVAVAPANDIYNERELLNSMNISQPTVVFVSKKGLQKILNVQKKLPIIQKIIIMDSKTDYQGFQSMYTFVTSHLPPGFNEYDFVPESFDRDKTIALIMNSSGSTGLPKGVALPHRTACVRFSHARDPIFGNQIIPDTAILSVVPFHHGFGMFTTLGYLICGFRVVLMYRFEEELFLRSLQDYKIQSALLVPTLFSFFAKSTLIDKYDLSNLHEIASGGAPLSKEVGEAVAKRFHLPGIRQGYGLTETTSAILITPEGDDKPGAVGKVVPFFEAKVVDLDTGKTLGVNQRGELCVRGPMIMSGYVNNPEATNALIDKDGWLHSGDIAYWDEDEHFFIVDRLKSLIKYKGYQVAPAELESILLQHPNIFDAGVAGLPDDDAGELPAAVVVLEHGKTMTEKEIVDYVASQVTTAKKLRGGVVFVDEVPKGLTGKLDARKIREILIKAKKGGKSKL
Sequence of Nuclear receptor subfamily 1 group I member 3 (Homo sapiens) (Q14994 whole entry, looked up): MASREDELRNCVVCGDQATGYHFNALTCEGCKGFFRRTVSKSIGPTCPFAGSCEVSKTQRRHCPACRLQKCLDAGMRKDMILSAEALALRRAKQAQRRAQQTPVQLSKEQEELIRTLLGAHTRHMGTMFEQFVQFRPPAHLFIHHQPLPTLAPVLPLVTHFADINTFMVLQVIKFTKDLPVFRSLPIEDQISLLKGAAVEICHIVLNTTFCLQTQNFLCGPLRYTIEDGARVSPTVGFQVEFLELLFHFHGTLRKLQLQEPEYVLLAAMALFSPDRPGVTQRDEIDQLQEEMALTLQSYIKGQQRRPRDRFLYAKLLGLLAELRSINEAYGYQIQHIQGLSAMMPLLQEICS

Consider `CC(C)=CCCC(C)CCO` (configuration not stated), for which the Potency entry in [1], in assay [2], in [3], in assay [4], in assay [5] and in assay [6] was “inactive” each time. The Potency result in assay [7], in assay [8], in [9] and in assay [10] was “inactive” throughout.

Consider `C=CC(C)(CCC=C(C)C)OC(C)=O` (configuration not stated), for which the Potency result in [1], in assay [2], in assay [3], in [4], in assay [5] and in assay [6] was “inactive” throughout. Besides, the Potency entry in assay [7], in assay [8], in assay [11], in [12], in assay [9] and in [10] was “inactive” in each case.

With `CN1C(C(=O)Nc2ccccn2)=C(O)c2ccccc2S1(=O)=O`, the Potency result in assay [1], in [2], in assay [3], in assay [4], in assay [13] and in assay [14] was “inactive” throughout. Moreover, the Potency result in assay [5], in assay [7], in assay [8], in assay [11], in assay [12] and in assay [9] was “inactive” throughout. For the same molecule, in assay [10], the Potency entry was “inactive”.

Consider `C#C[C@]1(O)CC[C@H]2[C@@H]3CCc4cc(OC)ccc4[C@H]3CC[C@@]21C`, for which the Potency entry in [1], in assay [2], in assay [3], in assay [4], in assay [5] and in assay [6] was “inactive” throughout. In addition, the Potency entry in [7], in assay [8], in assay [11], in [9] and in assay [15] was “inactive” each time. The Potency in [12] is 27.3 µM (active) and 23.7 µM (active); in assay [10] it was 19.3 µM (active).

On to `CCC(C)c1ccccc1O` (configuration not stated), for which the Potency entry in assay [1], in assay [2], in assay [3], in [4], in [5] and in assay [6] was “inactive” throughout. For the same molecule, the Potency entry in [7], in assay [8], in assay [11], in assay [12], in assay [9] and in assay [15] was “inactive” in each case. Moreover, the Potency entry in [16] and in assay [10] was “inactive” each time.

Take `O=CCc1ccccc1`: the Potency entry in [1], in assay [2], in assay [3], in [4], in assay [6] and in [7] was “inactive” throughout. In addition, the Potency result in assay [8], in assay [11], in [12] and in assay [9] was “inactive” in each case.

As to `Cc1cccc(C(=O)O)c1`, the Potency entry in [1], in [2], in assay [3], in [4], in assay [6] and in assay [7] was “inactive” each time. Also, the Potency entry in [8], in assay [11], in [12], in assay [9], in assay [15] and in assay [16] was “inactive” each time. In addition, the Potency result in assay [10] is “inactive”.

On to `C[C@]12CCC(=O)C=C1CC[C@@H]1[C@@H]2C(=O)C[C@@]2(C)[C@H]1CC[C@]2(O)C(=O)CO`, for which the Potency entry in assay [1], in assay [2], in assay [3], in [4], in assay [13] and in [14] was “inactive” each time. Also, the Potency result in assay [5], in assay [6], in assay [7], in assay [8], in [11] and in assay [12] was “inactive” in each case. Also, the Potency entry in assay [9] was “inactive”.

As to `CC(=O)C1(C)CC2=C(CCCC2(C)C)CC1C` (configuration not stated), the Potency entry in [1], in [2], in assay [3], in [4], in assay [5] and in assay [6] was “inactive” throughout. Moreover, the Potency result in assay [7], in [8], in assay [11], in assay [12], in assay [9] and in assay [15] was “inactive” each time. Moreover, the Potency result in assay [16] and in assay [10] was “inactive” throughout.
